Structures are written as SMILES. The source made the active and inactive calls. The calls were made as follows: active = hit-call score of the fitted dose curve at least 0.9, where 1 is the maximum; inactive = score below 0.9.

The nature of this assay: Tanguay_ZF_120hpf_DP24: Oregon State University Tanguay Lab 24 Hour Post-fertilization zebrafish Assay for Delayed Development (AID 2284390). The procedure:
Tanguay_ZF_120hpf is a whole embryo, multiplexed endpoint assay using zebrafish larvae exposed for 120 hours post fertilization on a 96-well plate.Tanguay_ZF_120hpf_DP24 is […] measured or calculated from the Tanguay_ZF_120hpf assay. It is designed to make measurements of zebrafish development as detected with brightfield microscopy of developing zebrafish embryos.Data from the assay component Tanguay_ZF_120hpf_DP24 was analyzed into 1 assay endpoints. This assay endpoint, Tanguay_ZF_120hpf_DP24, was analyzed in the positive analysis fitting direction relative to DMSO as the negative control and baseline of activity. Using a type of morphology reporter, gain-of-signal activity can be used to understand changes in developmentals as they relate to the whole embryo. To generalize the intended target to other relatable targets, this assay endpoint is annotated to the zebrafish development intended target family, where the subfamily is embryonic morphogenesis.
Zebrafish husbandry: Tropical 5D wild-type adult zebrafish were housed in at an approximate density of 1000 per 100 gallon tank at the Sinnhuber Aquatic Research Laboratory, Oregon State University, Corvallis, OR. Each tank was kept at standard laboratory conditions of 28C on a 14-h light/10-h dark photoperiod in fish water consisting of reverse osmosis water supplemented with a commercially available salt (Instant Ocean). Spawning funnels were placed into the tanks the night prior, and embryos were collected and staged. To increase bioavailability, the chorion was enzymatically removed using pronase (63.6mg/ml, >/= 3.5U/mg, Sigma-Aldrich: P5147) at 4 hours post fertilization (hpf) using a custom automated dechorionator.Chemical exposures: Six hpf dechorionated embryos were placed 1 embryo per well in a 96-well plate prefilled with 90 ul of EM using automated embryo placement systems (AEPS). Ten microliters of each row of dilution plate 2 was added to 2 exposure plates. The final DMSO concentration used was 0.64% (vol/vol). Thirty-two embryos were also exposed to 5uM trimethyltin chloride (positive control). Plates were sealed to prevent evaporation and foil covered to reduce light exposure and kept in a 28C incubator. Embryos were statically exposed until 120 hpf. At 24 hpf, embryos were assessed for photomotor response using a custom photomotor response analysis tool (PRAT) and for developmental toxicity endpoints (MO24: mortality at 24 hpf, DP: developmental progression, SM: spontaneous movement, and NC: notochord distortion). At 120 hpf, locomotor activity was measured using Viewpoint Zebralab and assessed for 13 endpoints. Zebrafish acquisition and analysis program (ZAAP), a custom program designed to inventory, acquire, and manage zebrafish data, was used to collect developmental endpoints as either present or absent (i.e., binary responses were recorded). If mortality occurred for an embryo (at either 24 or 120 hpf), the non-mortality endpoints were not measured.
As to `FC(F)=C(F)C(F)(F)C(F)(F)C(F)(F)C(F)(F)C(F)(F)C(F)(F)F`, the compound was called inactive. The value for `C[Si](C)(C)C(F)(F)C(F)(F)C(F)(F)F` was “inactive”.

With `FC(F)C(F)(F)COCC1CO1` (stereo not given), the compound was called inactive. With `O=C(Cl)C(F)(F)C(F)(F)C(F)(F)C(=O)Cl` the entry was “inactive”. The value for `O=S(=O)(O)CCC(F)(F)C(F)(F)C(F)(F)C(F)(F)C(F)(F)C(F)(F)F` was “inactive”; that for `FC(F)(F)C(F)(F)C(F)(F)C(F)(F)C(F)(F)C(F)(F)I` was “inactive”; that for `FC(F)(F)COC(OCC(F)(F)F)OCC(F)(F)F` was “inactive”. With `OCCC(F)(F)C(F)(F)C(F)(F)C(F)(F)F` the entry was “inactive”; with `OC(O)(C(F)C(O)(O)C(F)(F)F)C(F)(F)F`, “inactive”; with `NCC(F)(F)C(F)(F)C(F)(F)C(F)(F)F`, “inactive”.

The record behind these values is PubChem BioAssay (EPA / NIEHS).
